Laboratory results: the supplement of paper PMC4166925
± gives the standard deviation of the averaged measurements. Over roughly 33,000 sequences, “E-score (dimensionless, -0.5 to 0.5)” has its median near -0.046; the highest 2% begin near 0.36. The sample holds the highest values, similar sequences and a random draw of the others, so the mix is not that of the screen.

test system: T1, SpTbr T-box DNA-binding domain (GST fusion); test: PBM E-score of 8-mer (E-score (dimensionless, -0.5 to 0.5)); Tbr is Tbrain of the sea star Patiria miniata (Pm) or the sea urchin Strongylocentrotus purpuratus (Sp); higher = stronger binding preference; conditions: the construct has about 5 more residues each side
T1 sequence: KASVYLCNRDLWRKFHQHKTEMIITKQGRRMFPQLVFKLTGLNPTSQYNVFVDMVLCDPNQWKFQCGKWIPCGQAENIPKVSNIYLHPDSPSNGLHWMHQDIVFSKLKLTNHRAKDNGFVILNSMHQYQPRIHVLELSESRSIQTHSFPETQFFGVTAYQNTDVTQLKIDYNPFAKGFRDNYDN
Summary of the method: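 Primer extension turned Universal Agilent oligonucleotide arrays double-stranded. They were incubated with 200 nM protein in PBS (pH 7.5); the protein was a GST-fused Tbr T-box DNA-binding domain expressed in BL21 E. coli at 20 °C and purified on glutathione. Every ungapped 8-mer was scored from the scanned, quantified probe intensities, and the Universal PBM Analysis Suite gave each an enrichment E-score averaged over duplicate arrays.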

| Sequence | PBM E-score of 8-mer |
| --- | --- |
| ACACGTGA | 0.283 ± 0.011 |
| TGTGACAA | 0.412 ± 0.0055 |
| ACCGGTAC | -0.1754 ± 0.0017 |
| GGCGTGAA | 0.473 ± 0.0057 |
| AGCTGTTG | 0.208 ± 0.0081 |
| CGGTGGAA | -0.0405 ± 0.033 |
| GCCGCGAA | 0.343 ± 0.0045 |
| AACCTTAC | 0.0738 ± 0.012 |
| AATAGATG | 0.0328 ± 0.094 |
| CAGATTGA | -0.076 ± 0.021 |
| AGCGAGTC | 0.0305 ± 0.044 |
| ACTAAGCC | -0.223 ± 0.02 |
| AGCCCCCT | -0.356 ± 0.013 |
| AAGTTTCT | 0.0712 ± 0.037 |
| CTGGGGAA | 0.00742 ± 0.052 |
| GCCCCATA | -0.112 ± 0.064 |
| AGTGTGAT | 0.4721 ± 0.0012 |
| ACTAGGTG | 0.403 ± 0.012 |
| AACTCTGA | -0.0644 ± 8.5e-05 |
| AGGGGGTG | 0.269 ± 0.055 |
| CACCTCCA | 0.3876 ± 0.00048 |
| GGTTCAAA | -0.343 ± 0.0085 |
| CTGTTATA | 0.137 ± 0.071 |
| ACTCATAA | -0.0942 ± 0.0043 |
| ATCAGGTA | -0.128 ± 0.008 |
| CATATCTA | -0.24 ± 0.025 |

| Sequence | PBM E-score of 8-mer |
| --- | --- |
| GAATCAGC | -0.196 ± 0.017 |
| CCAATTTC | 0.0768 ± 0.033 |
| GCTCGCAC | 0.4252 ± 0.0014 |
| AACCTTCA | -0.0641 ± 0.013 |
| GTTCACTA | -0.0482 ± 0.02 |
| CGCTGGCC | -0.032 ± 0.027 |
| ACGGTTAC | -0.0916 ± 0.0079 |
| TACGACTA | -0.13 ± 0.016 |
| GGACACCA | 0.183 ± 0.045 |
| AGTGTTAG | 0.3895 ± 0.00056 |
| TATCTCAA | -0.0883 ± 0.013 |
| ATCGTCAC | 0.381 ± 0.011 |
| CCGCGACG | 0.0384 ± 0.061 |
| ATTGAGGG | -0.243 ± 0.003 |
| CGCGCGGC | 0.208 ± 0.04 |
| GCAGTGCC | -0.102 ± 0.027 |
| CGAGGTGA | 0.418 ± 0.01 |
| GTTCATCA | 0.0211 ± 0.0087 |
| CAAGGTAA | -0.0662 ± 0.017 |
| GTAGATAA | -0.151 ± 0.039 |
| AAGGCGTG | 0.392 ± 0.037 |
| GCTTGCGA | 0.16 ± 0.0045 |
| ATGGGCCG | -0.31 ± 0.017 |
| AACCTCAG | -0.244 ± 0.045 |
| CAGATGAC | -0.0314 ± 0.026 |
| GTCGCGAC | 0.362 ± 0.019 |

| Sequence | PBM E-score of 8-mer |
| --- | --- |
| CACTTGTA | 0.116 ± 0.046 |
| GGGGTACC | -0.1738 ± 0.00025 |
| CGTCAACA | 0.356 ± 0.0058 |
| AGTGTAAA | 0.338 ± 0.049 |
| ACTAGGTA | -0.0768 ± 0.014 |
| ATGTGTAA | 0.342 ± 0.0099 |
| ACTCGTAC | -0.0977 ± 0.07 |
| ACGTGAGA | 0.3312 ± 0.0033 |
| AAGTGGGG | 0.177 ± 0.0055 |
| CATCACAA | 0.204 ± 0.042 |
| TTGTGAAA | 0.361 ± 0.04 |
| CGTAGTGC | -0.0779 ± 0.017 |
| CCCACCCA | 0.185 ± 0.054 |
| GGTTCGCA | 0.378 ± 0.0054 |
| CGTGCCAC | 0.254 ± 0.041 |
| GAACGATC | 0.0814 ± 0.028 |
| CTCACGCC | 0.397 ± 0.039 |
| GCGAGAAA | 0.342 ± 0.0013 |
| AAGGTGCT | 0.4354 ± 0.0022 |
| CGAGCACA | -0.0373 ± 0.063 |
| AGTCTTGG | -0.101 ± 0.011 |
| CAATTGAG | -0.2 ± 0.036 |
| TGCACCCA | -0.00634 ± 0.056 |
| ACGTGACC | 0.135 ± 0.082 |
| AGTTCGCC | 0.0613 ± 0.039 |
| CGTAAGTA | 0.169 ± 0.0079 |

| Sequence | PBM E-score of 8-mer |
| --- | --- |
| CGTGTTAC | 0.308 ± 0.0063 |
| AGTGATAA | 0.278 ± 0.067 |
| ACACCTGT | 0.4669 ± 0.0038 |
| ACCACACG | 0.26 ± 0.039 |
| GCGCGAGA | 0.3663 ± 0.0029 |
| AACCTAAG | -0.133 ± 0.0067 |
| GGGGGTCA | 0.0604 ± 0.0046 |
| CGCACCTA | 0.43 ± 0.0064 |
| CCTGCCTC | 0.0708 ± 0.019 |
| CCTGTGAC | 0.263 ± 0.011 |
| CCATACCG | -0.115 ± 0.017 |
| CGGCGTGA | 0.33 ± 0.047 |
| AACCACTG | -0.317 ± 0.011 |
| GCACGCGC | 0.216 ± 0.095 |
| AGATTTCA | -0.0179 ± 0.064 |
| CAATAGAC | -0.0363 ± 0.07 |
| GACACATC | 0.363 ± 0.028 |
| ACTAGGAT | -0.2518 ± 0.0023 |
| ACGTGTGG | 0.416 ± 0.00045 |
| ACACATTG | 0.368 ± 0.01 |
| AGTGTTGG | 0.3684 ± 7.1e-06 |
| CCGACACG | 0.253 ± 0.034 |
| CGTTTTCC | -0.282 ± 0.054 |
| CCACGGGC | -0.227 ± 0.019 |
| CAGGGGTC | -0.231 ± 0.086 |
| CACCTGCG | 0.425 ± 0.0075 |

| Sequence | PBM E-score of 8-mer |
| --- | --- |
| AAACAGCT | 0.0803 ± 0.013 |
| CATAAGTC | -0.18 ± 0.0024 |
| GAGATTGC | 0.116 ± 0.014 |
| AACACACT | 0.211 ± 0.022 |
| ATATAGTC | -0.0444 ± 0.027 |
| GAATTTCA | 0.056 ± 0.018 |
| CCGGTGTA | 0.115 ± 0.037 |
| AATTGGGA | -0.0875 ± 0.07 |
| CTCACGCA | 0.375 ± 0.022 |
| TCGTATCA | 0.129 ± 0.031 |
| CACACGTG | 0.383 ± 0.0078 |
| ACTCGCGC | 0.298 ± 0.038 |
| ACGTTAAC | 0.255 ± 0.013 |
| ATGGTGTG | 0.39 ± 0.023 |
| AATGTCAT | -0.162 ± 0.031 |
| GACACGTC | 0.333 ± 0.0087 |
| ATAGCCCA | -0.13 ± 0.078 |
| GGGGGCGA | -0.0505 ± 0.016 |
| CAGCCAAC | 0.106 ± 0.037 |
| CCTCCTAA | -0.2059 ± 0.001 |
| CAGCATGA | -0.154 ± 0.015 |
| AGGCGTGA | 0.4754 ± 0.0047 |
| ACTTGCGA | 0.388 ± 0.021 |
| AGCAACAC | 0.376 ± 0.026 |
| ACTGTCAA | 0.183 ± 0.035 |
| CTTGACCC | -0.308 ± 0.038 |
